# HepG2 tox-1 – qHTS for Inhibitors of TGF-b: Cytotox Counterscreen | Potency, µM (highest dose often 46.1 µM), inactives show top-dose activity change, negative = cytotoxicity, hits mostly cytotoxic | AID 588856, 2011 | HepG2 CAGA-GFP viability, ATP luminescence, 18 h | 410,000 tested, 0.76% active; also: potency is read from the fitted curve at half-maximal effect
#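 CellTiter-Glo luminescence gave cytotoxicity after 18 hours at 37 degrees C. The cells were HepG2 CAGA-GFP in 1% FBS DMEM, stimulated with 500 pg/mL TGF-beta after compound addition. %Activity was normalised to no-cell wells (complete cell-killing) and DMSO (no toxicity), and curves were fitted and classified.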
# TGFb SMAD3 inh – qHTS for Inhibitors of TGF-b; HepG2 CAGA-GFP TGF-b/SMAD3 reporter, GFP fluorescence, 18 h; TGF-beta stimulated, 500 pg/mL final; Potency, µM (doses to about 46.1 µM), for inactives: at the top dose activity, negative = inhibition, most hits filed as inhibitors; 410,000 tested, 1.2% active; also: potency is read from the fitted curve at half-maximal effect; % is scaled to controls: 0 for no effect and ±100 for the full control effect; nearly all actives have a fitted effect of over 65% in size
#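 Inhibition was scored as loss of TGF-beta-induced (500 pg/mL final, 18 hours, 37 degrees C) GFP in HEPG2 cells carrying a CAGA-GFP reporter, in DMEM with 1% FBS. Well GFP was summed per cell; Activity was normalised to unstimulated and stimulated DMSO wells, then concentration-response fitting.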
# IL1B secr inh – qHTS for Inhibitors of Inflammasome Signaling: IL-1-beta AlphaLISA Primary Screen; THP-1 LPS/ATP IL-1B secretion, AlphaLISA, 16 h; stronger effect = lower value; activity change, % at 57.5 µM; 360,000 tested, 4.7% active; AID 743279, 2014; in the data active = activity change below about -50%; inconclusive = mostly about -30% to -49%; also: % is scaled to controls: 0 for no effect and ±100 for the full control effect
#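 THP-1 cells pretreated 1 hr with compounds (up to 57.5 uM final), then stimulated with LPS (250 ng/mL final) plus ATP (1.25 mM final); secreted IL-1B measured by AlphaLISA after 16 hr, decreased signal indicating inhibition.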
# Giardia kill – Small Molecules that selectively kill Giardia lamblia: qHTS | activity change, % at 7.66 µM, hits read low | 340,000 tested, 0.15% active | Giardia lamblia trophozoite viability; in the data active = activity change below about -80%; inconclusive = between about -30% and that limit;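 also: parasites exposed to compound for two days anaerobically before the ATP read; % is scaled to controls: 0 for no effect and ±100 for the full control effect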
#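 Media and compound were dispensed first, then trophozoites at 100 cells/well; plates sat 48 hrs at 37 deg C without oxygen before ATP luminescence reagent was added and read after 15-30 min at room temperature.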
# HT1080 IDH1KD tx – qHTS for induction of synthetic lethality in tumor cells producing 2HG: qHTS for the HT-1080-IDH1KD cell line. 360,000 tested, 2% active. HT-1080 IDH1 knockdown viability, ATP luminescence, 48 h. Potency, µM (doses to about 46.1 µM), without a hit: top-dose activity, negative = toxicity, usual class: cytotoxic. AID 686971, 2013;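 also: potency is read from the fitted curve at half-maximal effect; 0% = DMSO wells and -100% = cell-free medium wells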
#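 Assay cells: HT-1080 with IDH1 knockdown, 750 per well, RPMI/5% FBS. Exposure: 48 h at 37 °C following 2 h pre-incubation. Read: CellTiter-Glo luminescence; fitted concentration-response, curve class assigned.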
# HT1080NT lethal – qHTS for induction of synthetic lethality in tumor cells producing 2HG: qHTS for the HT-1080-NT fibrosarcoma cell line; HT-1080-NT fibrosarcoma viability, CellTiter-Glo ATP luminescence, 48 h; Potency, µM (series often up to 46.1 µM), for inactives: at the top dose activity, negative = less viability, actives largely listed as cytotoxic; AID 686970, 2013; 360,000 tested, 1.6% active;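 also: NT is the 2HG producing partner of a matched IDH1 knockdown line; potency is read from the fitted curve at half-maximal effect; 0% = DMSO-treated cells and -100% = media-only wells without cells; nearly all actives have a fitted effect of over 55% in size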
#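 Toxicity toward the 2HG-producing NT line was scored as %Activity, normalised to DMSO and no-cell wells, from CellTiter-Glo luminescence after 48 hours' treatment.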
# TGFb CAGA inh – qHTS for Inhibitors of TGF-b: Confirmation of Cherry Picks. shares compounds with TGFb SMAD3 inh. HepG2 CAGA-GFP TGF-b reporter, GFP fluorescence, 18 h; cells stimulated with TGF-beta, 500 pg/mL. Potency, µM (top dose mostly 46.1 µM), inactives show top-dose activity, negative = inhibition, most hits filed as inhibitors. 1,600 tested, 63% active. AID 720534, 2013; also: potency is read from the fitted curve at half-maximal effect; % is scaled to controls: 0 for no effect and ±100 for the full control effect; nearly all actives have a fitted effect of over 65% in size
# HepG2 tox-2 – qHTS for Inhibitors of TGF-b: Cytotox Counterscreen for Cherry Picks; shares compounds with TGFb SMAD3 inh; HepG2 CAGA-GFP viability, ATP luminescence, 18 h; cells stimulated with TGF-beta, 500 pg/mL; Potency, µM (series often up to 46.1 µM), inactives show at the top dose activity, negative = cytotoxicity, actives largely listed as inhibitors; 1,600 tested, 27% active; AID 720535, 2013; also: potency is read from the fitted curve at half-maximal effect; % is scaled to controls: 0 for no effect and ±100 for the full control effect; nearly all actives have a fitted effect of over 70% in size
# TGFb CCL64 inh – qHTS for Inhibitors of TGF-b: CCL64 Cells Orthogonal Assay for Cherry Picks. shares compounds with TGFb SMAD3 inh. CCL64 CAGA-GFP reporter, TGF-b stimulated, GFP fluorescence, 18 h. Potency, µM (doses to about 46.1 µM), inactives show top-dose activity, negative = inhibition, actives largely listed as inhibitors. 1,600 tested, 41% active; also: potency is read from the fitted curve at half-maximal effect; nearly all actives have a fitted effect of over 65% in size
# COP TGFb inh – qHTS for Inhibitors of TGF-b: Hit Validation in HepG2 Cells using COP promoter. HepG2 COP-GFP TGF-b reporter, GFP fluorescence, 18 h; cells stimulated by added recombinant TGF-beta. shares compounds with TGFb SMAD3 inh. 1,600 tested, 3% active. Potency, µM (titrated, usually from 46.1 µM), for inactives: at the top dose activity, negative = inhibition, actives largely listed as inhibitors. AID 720537, 2013; also: potency is read from the fitted curve at half-maximal effect; nearly all actives have a fitted effect of over 70% in size
# Numbers without * were called inactive; ? = inconclusive; nt = no result shown. Hits are enriched below; roughly 6.5% of the tested compounds scored in any of these assays. Unless noted, calls follow the shape of the dose curve; as a rule, active = well fitted curve in the direction sought with a large enough effect; inconclusive = small, poorly fitted or top-dose-only effect, or another doubt; inactive = no such curve, though single readings can be large; an effect the other way counts as inactive or inconclusive.
SMILES,HepG2 tox-1,TGFb SMAD3 inh,IL1B secr inh,Giardia kill,HT1080 IDH1KD tx,HT1080NT lethal,TGFb CAGA inh,HepG2 tox-2,TGFb CCL64 inh,COP TGFb inh
CCc1ccc2[nH]c(=O)c(CN(CC3CCCO3)C(=S)NCc3ccco3)cc2c1 (stereo unspecified),-17%,?,?,-8,1%,0%,nt,nt,nt,nt
CCCCN(C(=O)c1cccc2c(=O)c(C)c(-c3ccccc3)oc12)c1ccccc1,-9%,14µM*,0,-18,?,-22%,10µM*,?,?,41%
COc1ccc(CCN2CC(C(=O)NCCc3ccccc3)CC2=O)cc1OC (stereo unspecified),8%,7%,7,5,-1%,-2%,nt,nt,nt,nt
C(=C\c1ccccc1)/CN1CCN(C(c2ccnc3ccccc23)c2nnnn2C2CCCCC2)CC1 (stereo unspecified),-1%,11µM*,?,nt,?,?,18µM*,?,18µM*,46%
Cc1ccsc1CN(C(=O)COc1ccc(Br)cc1)C1CCS(=O)(=O)C1 (stereo unspecified),-17%,nt,nt,nt,nt,nt,nt,nt,nt,nt
CCCCn1nnnc1C(c1cc2ccccc2o1)N1CCCCC1 (stereo unspecified),nt,nt,-8,nt,-28%,3%,nt,nt,nt,nt
CN(C)C(=O)c1ccc(-c2cc3onc(-c4ccccc4)c3c(=O)n2C)cc1,-23%,?,8,-4,4%,1%,-6%,-21%,-7%,1%
O=C(CSc1nnc(COc2cccc3cccnc23)o1)N1CCc2ccccc21,-37%,?,20,5,1.3µM*,2.2µM*,?,?,-28%,39%
CN(CC(=O)Nc1ccc(Cl)cc1)C(=O)Cc1c(F)cccc1Cl,-4%,4%,2,11,-11%,5%,nt,nt,nt,nt
CCOC(=O)c1ccc(N2C(=O)c3n[nH]c(-c4cccs4)c3C2c2ccc(C(C)C)cc2)cc1 (stereo unspecified),1%,?,nt,nt,nt,nt,nt,nt,nt,nt
C[C@H](NC(=O)c1[nH]cnc1C(=O)Nc1ccc(CNC(=O)OC(C)(C)C)cc1)C(=O)OC(C)(C)C,4%,16µM*,?,15,-24%,?,?,?,-28%,38%
CCN(c1ccccc1)S(=O)(=O)c1ccc(NC(=O)c2nc(S(C)(=O)=O)ncc2Cl)cc1,6.3µM*,6.3µM*,-97*,7,16µM*,18µM*,4.1µM*,5.2µM*,1.5µM*,6.5µM*
CC(C(=O)Nc1cccc(S(=O)(=O)N2CCOCC2)c1)N1CCN(C)CC1 (stereo unspecified),-34%,0%,-1,2,-2%,-1%,nt,nt,nt,nt
S=C(NCCSCc1ccc(Cl)cc1Cl)Nc1ccccc1,-63%,?,-15,12,?,?,nt,nt,nt,nt
c1ccc(Nc2nc(-c3ccccc3)nc3ccccc23)cc1,-41%,-29%,-7,0,0%,2%,?,?,?,33%
CC(C)(C)OC(=O)[C@H](Cc1ccccc1)NC(=O)c1nc[nH]c1C(=O)N[C@@H](Cc1ccccc1)C(=O)OC(C)(C)C,-12%,13µM*,-19,-13,?,-19%,15µM*,?,?,39%
CC1(c2ccccc2)NC(=S)N2C1NC(=S)N2c1ccccc1 (stereo unspecified),-47%,0%,-8,-7,-14%,-9%,nt,nt,nt,nt
COc1ccc(N2CCCC2)c(NC(=O)c2ccc([N+](=O)[O-])o2)c1,-41%,5.6µM*,-71*,-86*,-12%,-17%,?,?,?,9%
NC(=S)N=Nc1c(O)n(CCCl)c2ccc(Br)cc12,-18%,?,-101*,2,-9%,-2%,-12%,?,?,2%
CCCn1c2ccccc2c2cnn(CC(=O)NC3CCCCC3C)c(=O)c21 (stereo unspecified),10%,12%,13,1,2%,-2%,nt,nt,nt,nt
O=c1c2ccccc2n(CC(O)CN2CCCCC2)c2ccccc12 (stereo unspecified),-25%,0%,nt,-1,-12%,-19%,nt,nt,nt,nt
COc1ccccc1NC(=O)c1ccc([N+](=O)[O-])o1,13µM*,2.8µM*,-83*,-96*,?,?,?,?,?,25%
COc1cccc(CNc2nc3cc(-c4ccsc4)sc3c(=O)n2C)c1OC,3%,?,6,nt,?,?,?,?,?,20%
CCn1nnnc1-c1ccc(OC)c(S(=O)(=O)Nc2ccc(C)c(C)c2)c1,2%,-9%,-9,-4,9%,6%,nt,nt,nt,nt
Cc1cc(/C=C2/NC(=O)NC2=O)c(C)n1-c1sc2c(c1C#N)CCCC2,-7%,-4%,3,4,-22%,-5%,nt,nt,nt,nt
NC(=O)[C@H]1CC2(CC(c3cccc(NC(=O)COc4ccc(Cl)cc4)c3)=NO2)CN1C(=O)c1ccc(Cl)cc1 (stereo partly specified),-4%,18µM*,?,-3,?,?,18µM*,-29%,18µM*,22%
C/C(=N/NC(=O)c1ccc(C(C)(C)C)cc1)c1ccccn1,4%,?,84,9,5.8µM*,7.3µM*,2.6µM*,?,9.2µM*,2%
O=c1c(Br)c(Br)cnn1-c1ccccc1,13µM*,10µM*,-106*,-8,4.1µM*,2.9µM*,4.6µM*,8.2µM*,4.6µM*,?

# From PubChem
